Screen size: about 5,500 compounds; about 2,000 (36%) were called active. Roughly 18% stayed inconclusive and do not appear here. Rule as the data show it: active = normalized growth mostly below about 0.91 (no sharp cut-off); inconclusive = no clear call, values can overlap the other calls; inactive = mostly above about 0.92. This is one part of the list.
Assay: chemical genetic growth profiling, strain panel (AID 1159580);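 also: tested at 20 µM; growth read once vehicle control cultures reached saturation at 30 °C; 1 = growth at the plate median or of vehicle wells; lower values mean less growth of the strain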
Details: S. cerevisiae deletion strains, growth OD

Measured: normalized growth

O=C1OC2(c3ccc(O)cc3Oc3cc(O)ccc32)c2ccccc21
inactive: locus YAL021C, strain ccr4, stronger effect = lower value 1.02 | locus YAL026C, strain drs2, stronger effect = lower value 0.997 | locus YAL030W, strain snc1, stronger effect = lower value 1.01 | locus YBL061C, strain skt5, stronger effect = lower value 1.01 | locus YBR009C, strain hhf1, stronger effect = lower value 0.995 | locus YBR023C, strain chs3, stronger effect = lower value 1.02 | locus YBR171W, strain sec66, stronger effect = lower value 1.04 | locus YBR231C, strain swc5, stronger effect = lower value 1 | locus YBR279W, strain paf1, stronger effect = lower value 1.01 | locus YCL011C, strain gbp2, stronger effect = lower value 1.02 | locus YCL016C, strain dcc1, stronger effect = lower value 1 | locus YCL069W, strain vba3, stronger effect = lower value 1.02 | locus YCR088W, strain abp1, stronger effect = lower value 1.03 | locus YDL005C, strain med2, stronger effect = lower value 1.02 | locus YDL040C, strain nat1, stronger effect = lower value 1.01 | locus YDR001C, strain nth1, stronger effect = lower value 1.03 | locus YDR069C, strain doa4, stronger effect = lower value 1.01 | locus YDR137W, strain rgp1, stronger effect = lower value 0.994 | locus YDR159W, strain sac3, stronger effect = lower value 0.986 | locus YDR195W, strain ref2 1.03 | locus YDR297W, strain sur2, stronger effect = lower value 1.02 | locus YDR334W, strain swr1, stronger effect = lower value 0.989 | locus YDR335W, strain msn5, stronger effect = lower value 1.01 | locus YDR392W, strain spt3, stronger effect = lower value 0.976 | locus YEL003W, strain gim4, stronger effect = lower value 1.01 | locus YEL037C, strain rad23, stronger effect = lower value 1.01 | locus YEL061C, strain CIN8 (second series), stronger effect = lower value 1.01 | locus YER015W, strain faa2, stronger effect = lower value 1.01 | locus YER016W, strain bim1, stronger effect = lower value 0.994 | locus YER111C, strain swi4, stronger effect = lower value 1.01 | locus YER155C, strain BEM2 (second series), stronger effect = lower value 1.02 | locus YFR010W, strain ubp6, stronger effect = lower value 1.02 | locus YGL167C, strain pmr1, stronger effect = lower value 1.02 | locus YGL173C, strain kem1, stronger effect = lower value 1.01 | locus YGL227W, strain vid30, stronger effect = lower value 1.02 | locus YGL240W, strain doc1, stronger effect = lower value 0.973 | locus YGL253W, strain hxk2, stronger effect = lower value 1.02 | locus YHR013C, strain ard1, stronger effect = lower value 1.04 | locus YHR027C, strain rpn1, stronger effect = lower value 1.01 | locus YHR030C, strain SLT2, stronger effect = lower value 0.978 | locus YHR079C, strain IRE1, stronger effect = lower value 0.974 | locus YHR142W, strain chs7, stronger effect = lower value 1.04 | locus YJL092W, strain hpr5, stronger effect = lower value 1.02 | locus YJL095W, strain BCK1 (second series), stronger effect = lower value 1.01 | locus YJL095W, strain BCK1, stronger effect = lower value 1.02 | locus YJL115W, strain asf1, stronger effect = lower value 1.01 | locus YJL129C, strain trk1, stronger effect = lower value 1.04 | locus YJL154C, strain vps35, stronger effect = lower value 1.02 | locus YJL164C, strain tpk1, stronger effect = lower value 1 | locus YJL166W, strain qcr8, stronger effect = lower value 1 | locus YJR066W, strain TOR1, stronger effect = lower value 0.938 | locus YKL160W, strain elf1, stronger effect = lower value 1.02 | locus YKR026C, strain gcn3, stronger effect = lower value 1.02 | locus YKR091W, strain srl3, stronger effect = lower value 1.02 | locus YLL001W, strain dnm1, stronger effect = lower value 0.997 | locus YLL026W, stronger effect = lower value 0.999 | locus YLL041C, strain sdh2, stronger effect = lower value 1.01 | locus YLR027C, strain aat2, stronger effect = lower value 1.01 | locus YLR113W, strain HOG1, stronger effect = lower value 0.98 | locus YLR221C, strain rsa3, stronger effect = lower value 0.999 | locus YLR258W, strain gsy2, stronger effect = lower value 1.01 | locus YLR262C, strain YPT6 (second series), stronger effect = lower value 1 | locus YLR320W, strain mms22, stronger effect = lower value 1 | locus YLR342W, strain FKS1, stronger effect = lower value 0.992 | locus YLR357W, strain rsc2, stronger effect = lower value 1.01 | locus YLR370C, strain arc18, stronger effect = lower value 1.01 | locus YLR384C, strain iki3, stronger effect = lower value 1.02 | locus YML120C, strain ndi1, stronger effect = lower value 1.04 | locus YMR058W, strain fet3, stronger effect = lower value 1.01 | locus YMR125W, strain sto1, stronger effect = lower value 1.02 | locus YMR129W, stronger effect = lower value 1.02 | locus YMR205C, strain PFK2, stronger effect = lower value 1.02 | locus YMR231W, strain pep5, stronger effect = lower value 1.02 | locus YNL071W, strain lat1, stronger effect = lower value 1.01 | locus YNL183C, strain NPR1, stronger effect = lower value 0.951 | locus YNL209W, strain ssb2, stronger effect = lower value 1.02 | locus YNL248C, strain rpa49, stronger effect = lower value 1 | locus YNL322C, strain KRE1 (second series), stronger effect = lower value 0.99 | locus YNR049C, strain mso1, stronger effect = lower value 1.02 | locus YOR001W, strain rrp6, stronger effect = lower value 1.01 | locus YOR070C, strain gyp1, stronger effect = lower value 1.01 | locus YOR080W, strain dia2, stronger effect = lower value 1.02 | locus YOR083W, strain WHI5, stronger effect = lower value 0.98 | locus YOR106W, strain vam3, stronger effect = lower value 1.02 | locus YOR231W, strain MKK1, stronger effect = lower value 0.971 | locus YOR265W, strain rbl2, stronger effect = lower value 1.01 | locus YOR270C, strain vph1, stronger effect = lower value 0.991 | locus YOR290C, strain snf2, stronger effect = lower value 1 | locus YPL051W, strain arl3, stronger effect = lower value 0.997 | locus YPL078C, strain atp4, stronger effect = lower value 0.992 | locus YPL106C, strain sse1, stronger effect = lower value 0.987 | locus YPL240C, strain hsp82, stronger effect = lower value 1.01 | locus YPL256C, strain CLN2, stronger effect = lower value 0.99

— PubChem BioAssay AID1159580 (chemical genetic matrix, 2015)
